According to article PMC4336329 (PLoS ONE, 2015):
Out of some 310,000 compounds screened, about 14,000 (4.5%) showed an effect of 50% or more. The effect is printed as a negative number. The full list was thinned out, with strong results kept by preference.

target: human ether-à-go-go-related gene (hERG) potassium channel (human, UniProt Q12809); test: primary screen, population patch clamp on CHO cells stably expressing hERG; higher = less effect of the substance
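Further: peak tail current of the secondary pulse compared with the same well before compound.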

Chain of human ether-à-go-go-related gene (hERG) potassium channel (Q12809 whole entry, looked up): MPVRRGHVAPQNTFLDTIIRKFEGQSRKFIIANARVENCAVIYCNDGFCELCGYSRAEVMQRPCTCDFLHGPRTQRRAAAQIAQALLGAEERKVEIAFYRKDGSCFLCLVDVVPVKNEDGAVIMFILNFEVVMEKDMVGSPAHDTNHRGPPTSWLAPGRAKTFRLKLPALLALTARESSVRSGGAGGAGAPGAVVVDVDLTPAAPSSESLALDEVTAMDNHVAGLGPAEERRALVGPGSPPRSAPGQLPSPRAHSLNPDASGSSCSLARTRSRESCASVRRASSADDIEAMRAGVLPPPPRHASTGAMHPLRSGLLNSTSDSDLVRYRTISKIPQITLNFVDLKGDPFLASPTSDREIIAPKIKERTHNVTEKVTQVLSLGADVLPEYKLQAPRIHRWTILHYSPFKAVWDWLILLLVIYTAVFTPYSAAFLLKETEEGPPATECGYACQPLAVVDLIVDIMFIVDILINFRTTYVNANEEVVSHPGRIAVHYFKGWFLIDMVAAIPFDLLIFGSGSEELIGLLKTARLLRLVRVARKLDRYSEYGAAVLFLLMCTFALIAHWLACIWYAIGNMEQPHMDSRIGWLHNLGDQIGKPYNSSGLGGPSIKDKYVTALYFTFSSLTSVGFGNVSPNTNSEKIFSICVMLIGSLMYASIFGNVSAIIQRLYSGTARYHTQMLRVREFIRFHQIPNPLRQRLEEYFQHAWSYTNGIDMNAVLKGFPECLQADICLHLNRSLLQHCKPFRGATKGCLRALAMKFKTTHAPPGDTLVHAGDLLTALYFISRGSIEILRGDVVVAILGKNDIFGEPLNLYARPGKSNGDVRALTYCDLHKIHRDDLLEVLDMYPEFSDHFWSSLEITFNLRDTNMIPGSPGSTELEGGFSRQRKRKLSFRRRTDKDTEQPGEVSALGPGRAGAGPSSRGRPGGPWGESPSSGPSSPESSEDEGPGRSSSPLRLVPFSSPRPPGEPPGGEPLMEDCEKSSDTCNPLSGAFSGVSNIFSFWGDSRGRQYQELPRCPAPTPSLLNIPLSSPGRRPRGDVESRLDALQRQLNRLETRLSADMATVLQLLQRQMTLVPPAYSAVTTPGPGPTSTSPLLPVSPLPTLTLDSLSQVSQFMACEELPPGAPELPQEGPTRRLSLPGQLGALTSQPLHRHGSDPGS

Structure (SMILES) | hERG current change (%, negative = inhibition) at 10uM [%]
CCc1ccc(OCc2nnc(SCC(=O)NCc3ccco3)o2)cc1 | -55.2
CCn1c2ccc(F)cc2c2nnc(SCCN3CCOCC3)nc21 | -41.2
CC(C)CN(C(=O)CCC(=O)OCc1ccc(Cl)cc1Cl)c1c(N)n(CC(C)C)c(=O)[nH]c1=O | -47.3
Cc1ccc2cc(S(=O)(=O)NCCC(=O)O)ccc2c1 | -2.04
CCCCn1cnc2cc(NCc3ccncc3)ccc21 | -1.31
Cc1ccc(CN2CCC(CNS(=O)(=O)c3ccc(-c4ccc(=O)[nH]n4)s3)CC2)cc1 | -60.6
COCCNCC(=O)Nc1ccc(OC(F)(F)F)cc1.Cl | -33.9
Clc1cc(Br)ccc1OCCCNCc1ccccc1.O=C(O)C(=O)O | -30.1
COC(=O)Cc1[nH]n(-c2nc3ccccc3s2)c(=O)c1C(C)=O | 21.6
CCN(CC(=O)NCc1ccc(Cl)cc1)C(=O)C(C)Sc1ccccc1 (stereo not shown) | -33.8
CCOC(=O)C1CCCN(CCC(=O)Nc2cccc(C)c2)C1.Cl (stereo not shown) | -24.5
COC(=O)CCC(=O)OC1(C)C(=O)C2=CN(Cc3ccc(OC)cc3)C(c3ccc(OC)cc3)=CC2=C(Br)C1=O (stereo not shown) | -58.7
CC1Cc2ccccc2N1C(=O)COC(=O)c1ccc(Br)o1 (stereo not shown) | 8.05
Cc1ccc([N+](=O)[O-])cc1NC(=O)/C=C/C(=O)O | -2.79
Cc1occc1C(=O)Nc1ccc2c(c1)OCO2 | -7.71
CCOC(=O)C1=C(N)OC2=C(C(=O)CC(C)(C)C2)C1c1ccc(C)s1 (stereo not shown) | -42.3
O=C(c1cc2ncccn2n1)N1CCc2c([nH]c3ccccc23)C1c1ccccc1F (stereo not shown) | -5.11
O=C(C1CCCN(S(=O)(=O)c2cccc3nonc23)C1)N1CCC(Cc2ccccc2)CC1 (stereo not shown) | -30.9
O=[N+]([O-])c1ccc(C(=Nc2cccc3ccccc23)N2CCOCC2)cc1 | -63.5
O=C(COc1cccc(Br)c1)Nc1ccc(N2CCOCC2)cc1N1CCOCC1 | -50.6
COc1ccc(/C=N/Nc2nc(-c3ccc(Cl)cc3)cc(C(F)(F)F)n2)c(OC)c1 | 2.62
COc1ccc(CCNC(=O)c2cc3c(=O)n4cccc(C)c4nc3n(CCCN3CCOCC3)c2=N)cc1 | -76.2
CC(C)CNC(=O)c1cc([N+](=O)[O-])ccc1N1CCOCC1 | 4.47
Nc1c(C(=O)NCCc2ccccc2)c2nc3ccccc3nc2n1CCN1CCOCC1 | -3.49
COc1ccc(NC(=O)CSc2nnc(Cc3cccn3C)n2-c2ccc(F)cc2)cc1 | -21.7
Cn1cccc1Cc1nnc(SCC(=O)NCC2CCCO2)n1CCc1ccccc1 (stereo not shown) | -10.8

Structure (SMILES) | hERG current change (%, negative = inhibition) at 10uM [%]
CS(=O)(=O)N(CC(O)CON=C1c2ccccc2-c2ccccc21)c1ccc(F)cc1 (stereo not shown) | 8.83
Cn1ncc(Cl)c1C(=O)NCC1CCCO1 (stereo not shown) | 9.21
O=C(CN(c1cccc([N+](=O)[O-])c1)S(=O)(=O)c1ccccc1)N1CCCCC1 | -24.8
O=C(CSc1nnc(-c2ccccc2Br)o1)Nc1cccc2ccccc12 | 5.79
O=C(NCc1ccc2c(c1)OCO2)c1ccc(COc2cc(Cl)ccc2Cl)o1 | 11.7
CN1CCN(NC(=O)c2cc(S(=O)(=O)Nc3ccc(Cl)cc3)ccc2Cl)CC1.Cl | 5.84
O=C(CN1CCN(Cc2ccc(F)cc2)CC1)Nc1nc2ccccc2s1 | -69.3
COc1cccc(CNC(=O)C2CSC3(C)CCC(=O)N23)c1 (stereo not shown) | 6.82
Cc1cc(S(=O)(=O)N2CCCC2)ccc1OCC(=O)NCc1ccccn1 | 4.98
Cc1c(N(C)C)c(=O)n(-c2ccccc2)n1C | 19.1
Cc1ccc2c(CN3CCN(Cc4ccccc4)CC3)cc(=O)oc2c1C | -55.3
CC1CCC(N2CCN(C(=O)c3ccccc3F)CC2)CC1.O=C(O)C(=O)O (stereo not shown) | -2.63
CCN1C(=O)C(=O)N(Cc2ccc(OC)c(F)c2)C1=O | 15.1
CCN(CC)S(=O)(=O)c1ccc(NC(=O)C2CCCO2)cc1 (stereo not shown) | 6.96
NC(=O)C1=C[C@H](c2ccc(C(F)(F)F)cc2)C[C@H](OCCCCO)O1 | -4.54
O=C1CN(CC(=O)Nc2ccc(Cl)cc2)CCN1 | -4.87
COc1ccc(Cn2c(SCc3ccc(C)cc3)nc3cc(OC)c(OC)cc3c2=N)cc1Cl | 14.6
CON(C)S(=O)(=O)c1cccc(C(=O)NC2CCSc3ccccc32)c1 (stereo not shown) | -9.64
CCOC(=O)c1c(NC(=O)CCc2ccc(CC)o2)sc(C)c1C | 1.97
COc1cc2nc(SCC(=O)NCCc3ccccc3)n(Cc3ccco3)c(=O)c2cc1OC | -43.3
CCCCCn1nc(C)c(/C=N\NC(=O)c2cc(C)oc2C)c1C | -65.5
Cc1cc(-c2ccc(C)c(S(=O)(=O)NCC3CCN(Cc4cccc(F)c4)CC3)c2)on1 | -39.1
COc1ccc(-c2c[n+]3c(n2-c2ccccc2)SCC3)cc1OC.[Br-] | 4.92
CCCCNC(C(=O)Nc1cccc(S(=O)(=O)N2CCOCC2)c1)c1ccccc1 (stereo not shown) | -50.7
COc1ccc(Cl)cc1NS(=O)(=O)c1cccc(C(=O)NCC(c2ccco2)N(C)C)c1 (stereo not shown) | -2.01
COc1ccc(-n2c(SCC3CNC(=O)O3)nnc2-c2ccc(Cl)cc2)cc1 (stereo not shown) | -54.8
